Reference: PubChem BioAssay (NCI)
About 83,000 compounds went through this panel and 20% of them were active in at least one assay; those are over-represented in the sample as a whole.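 Cells were grown in 96-well plates and exposed to the test compound at a single concentration for 48 hours; results are reported as percent growth, with values below 10 considered active.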 Values without a mark were called inactive. Active and inactive are the calls of the source.

tested on: HS 578T breast; assay: NCI-60 one-dose screen, 48 h (100 = growth as untreated, 0 = no growth, -100 = all killed); conditions: 10 µM

Row | SMILES | growth
1 | O=C(O)CCCCCCCCCCN1C(=O)/C(=C/c2cnc(-c3ccccc3)s2)SC1=S | 117%
2 | COc1ccc(-c2ccc(/C=N/NC(=O)c3[nH]c4ccc(Br)cc4c3-c3ccccc3)s2)cc1 | 54%
3 | O=C1N/C(=N\c2nccs2)S/C1=C\c1cccs1 | 49.9%
4 | O=C(CNc1nc(-c2ccccc2)cs1)Nc1ccccc1 | 14.3%
5 | COc1cc2c3c(n(CCCNC(C)C)c(=O)c2cc1OC)-c1nc2c(cc1C3=O)OCO2 | 88.8%
6 | Cc1cccc(-c2nc(Nc3ccccc3C(=O)O)c3ccccc3n2)c1 | 16.6%
7 | N#Cc1ccc(-c2nn(-c3ccc(C(=O)O)cc3)cc2CNc2ccc(Cl)cc2)cc1 | 88.6%
8 | COc1ccc2nc(Cl)c(-c3cc(-c4ccccc4)nc(=S)[nH]3)cc2c1 | 31.7%
9 | Cc1ccc(NC(=O)c2ccc(-n3c(=O)[nH]c4ccccc4c3=O)cc2)cc1 | 78.3%
10 | Nc1nc(Nc2ccc(Cl)cc2)n(Cc2cccc(Br)c2)n1 | -25.9% (active)
11 | O=C(CN1CCN(c2ncnc3c2cnn3-c2ccccc2)CC1)Nc1nncs1 | 3.92% (active)
12 | O=c1c2ccccc2nc(COc2ccccc2)n1/N=C/c1ccc(N2CCOCC2)cc1 | 41.2%
13 | Cn1c(O)c(N=Nc2nc(-c3cc4ccccc4oc3=O)cs2)c2cc(Br)ccc21 | 17.5%
14 | O=c1nc(-c2ccccc2)cc(-c2cc3ccccc3nc2Cl)[nH]1 | 69.6%
15 | C/C(=N\NC(N)=S)c1ccc(Nc2nc(SC(C)C)nc(-c3ccccc3)c2C#N)cc1 | 18.7%
